The nature of assay [1]: NCI Yeast Anticancer Drug Screen. Data for the rad50 strain (AID 155).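 Note: 0% = growth of vehicle-only cultures of the same strain.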 Particulars: S. cerevisiae rad50 strain growth inhibition, hits give high values. In a few lines:
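Readout: growth inhibition relative to vehicle-treated cultures. Compound exposure was carried out in a genetically defined yeast strain deficient in DNA damage repair.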

Assay [2] in a line: NCI Yeast Anticancer Drug Screen. Data for the mec2-1 strain (AID 157). The note with it: S. cerevisiae mec2-1 strain, hits give high values. In a few lines: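 Vehicle-treated cultures served as reference for growth inhibition of compound-exposed mec2-1 yeast.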
A short description of assay [3]: NCI Yeast Anticancer Drug Screen. Data for the sgs1 mgt1 strain (AID 161).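 Note: 0% = growth of cultures given vehicle only.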 Particulars: S. cerevisiae sgs1 mgt1 strain, hits give high values. Summed up:
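Read-out: growth inhibition vs vehicle controls. Cells: mutant yeast strain deficient in DNA damage repair.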

Assay [4] is described as follows: NCI Yeast Anticancer Drug Screen. Data for the cln2 rad14 strain (AID 165).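 Note: 0% = growth equal to vehicle treated cultures.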 Particulars: S. cerevisiae cln2 rad14 strain, hits give high values. In a few lines: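 Each compound was tested on cln2 rad14 yeast. Inhibition of growth was calculated against vehicle-exposed controls.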
Assay [5] in a line: NCI Yeast Anticancer Drug Screen. Data for the bub3 strain (AID 167). Particulars: S. cerevisiae bub3 mutant strain, hits give high values. Summed up: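 Readout: yeast growth inhibition, expressed relative to vehicle-only wells. The test organism is a mutant strain from a panel with lesions in DNA repair or checkpoint genes.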
Assay [6] can be described thus: NCI Yeast Anticancer Drug Screen. Data for the mlh1 rad18 strain (AID 175). The note with it: S. cerevisiae mlh1 rad18 strain growth inhibition, hits give high values. Summed up:
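Vehicle-treated cultures served as the reference for growth inhibition in a yeast strain carrying DNA damage repair alterations exposed to each compound.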

Where [7] appears, read: at 5.0 µM (retest, dose inferred, filed as 0.5).
Setting [8] is: at 50.0 µM (retest, dose inferred, filed as 5.0).

We go through 10 molecules from PubChem BioAssay (NCI).

This is part of a sample that, as a whole, favours compounds with a hit. Of some 79,000 tested, about 15% had one in any assay. Unmarked numbers belong to inactive results. The source made the active and inactive calls. Cut-off read from the data, not from the text of the source: active = growth inhibition above about 70%; inactive = the rest.

For `C(=C/c1ccnc2ccccc12)/c1cccs1`, the growth inhibition in assay [1] (setting [7]) is -2%; in assay [1] (setting [8]), 93% (active); in assay [1] (at 50.0 µM), 98.2% (active); in assay [2] (setting [7]) it was 1%; in assay [2] (setting [8]) it was 93% (active); in assay [2] (at 50.0 µM), 98.8% (active). Further, the growth inhibition was 2% in assay [3] (setting [7]); 91% (active) in assay [3] (setting [8]); 98.8% (active) in assay [3] (at 50.0 µM); 0% in assay [4] (setting [7]); 57% in assay [4] (setting [8]); 98.1% (active) in assay [4] (at 50.0 µM). For the same molecule, the growth inhibition in assay [5] (setting [7]) is 4%; in assay [5] (setting [8]) it was 81% (active); in assay [5] (at 50.0 µM), 98.3% (active); in assay [6] (setting [7]), -2%; in assay [6] (setting [8]) it was 94% (active); in assay [6] (at 50.0 µM), 98.2% (active).
`COc1c([N+](=O)[O-])cc(-c2ccccc2)cc1[N+](=O)[O-]`: the growth inhibition in assay [1] (setting [7]) is -4%; in assay [1] (setting [8]) it was 89% (active); in assay [1] (at 50.0 µM), 69.9%; in assay [2] (setting [7]) it was 10%; in assay [2] (setting [8]) it was 98% (active); in assay [2] (at 50.0 µM), 65.3%. In addition, the growth inhibition in assay [3] (setting [7]) is 14%; in assay [3] (setting [8]), 93% (active); in assay [3] (at 50.0 µM), 77.8% (active); in assay [4] (setting [7]), -2%; in assay [4] (setting [8]), 58%; in assay [4] (at 50.0 µM) it was 67.5%. Further, the growth inhibition in assay [5] (setting [7]) is 5%; in assay [5] (setting [8]), 63%; in assay [5] (at 50.0 µM) it was 74.2% (active); in assay [6] (setting [7]), 26%; in assay [6] (setting [8]), 96% (active); in assay [6] (at 50.0 µM), 83.2% (active).
In the case of `COC(=O)/C(C#N)=C(/SC)N(C)C`, the growth inhibition in assay [1] (setting [7]) is 4%; in assay [1] (setting [8]), 7%; in assay [1] (at 50.0 µM), 4.35%; in assay [2] (setting [7]) it was 8%; in assay [2] (setting [8]) it was 15%; in assay [2] (at 50.0 µM) it was 4.1%. Besides, the growth inhibition in assay [3] (setting [7]) is 2%; in assay [3] (setting [8]), 10%; in assay [3] (at 50.0 µM), -10.3%; in assay [4] (setting [7]) it was 6%; in assay [4] (setting [8]), 7%; in assay [4] (at 50.0 µM), 38.6%. In addition, the growth inhibition in assay [5] (setting [7]) was 0%; in assay [5] (setting [8]), 7%; in assay [5] (at 50.0 µM), 2.55%; in assay [6] (setting [7]), 12%; in assay [6] (setting [8]), 11%; in assay [6] (at 50.0 µM), -10.3%.
For the molecule `CCOC(=O)C1=C(C)NC(=O)NC1c1coc2cc(C)cc(C)c2c1=O` (stereo not given), the growth inhibition was -1% in assay [1] (setting [7]); 10% in assay [1] (setting [8]); 12.4% in assay [1] (at 50.0 µM); -2% in assay [2] (setting [7]); 15% in assay [2] (setting [8]); -5% in assay [2] (at 50.0 µM). The growth inhibition in assay [3] (setting [7]) is 3%; in assay [3] (setting [8]), 14%; in assay [3] (at 50.0 µM), -2.5%; in assay [4] (setting [7]) it was 20%; in assay [4] (setting [8]), 5%; in assay [4] (at 50.0 µM), 52.2%. In addition, the growth inhibition in assay [5] (setting [7]) was 14%; in assay [5] (setting [8]), -4%; in assay [5] (at 50.0 µM), -15.8%; in assay [6] (setting [7]), 0%; in assay [6] (setting [8]) it was 1%; in assay [6] (at 50.0 µM) it was -7.1%.
`C/C(=N\NC(=S)N(C)C)c1cccc(C)n1`: the growth inhibition in assay [1] (setting [7]) is 76% (active); in assay [1] (setting [8]), 98% (active); in assay [1] (at 50.0 µM), 99.2% (active); in assay [2] (setting [7]) it was 84% (active); in assay [2] (setting [8]) it was 99% (active); in assay [2] (at 50.0 µM) it was 99.3% (active). Further, the growth inhibition in assay [3] (setting [7]) is 84% (active); in assay [3] (setting [8]), 99% (active); in assay [3] (at 50.0 µM), 99.2% (active); in assay [4] (setting [7]), 89% (active); in assay [4] (setting [8]), 99% (active); in assay [4] (at 50.0 µM) it was 99% (active). The growth inhibition in assay [5] (setting [7]) was 70% (active); in assay [5] (setting [8]), 98% (active); in assay [5] (at 50.0 µM) it was 99.3% (active); in assay [6] (setting [7]), 95% (active); in assay [6] (setting [8]), 98% (active); in assay [6] (at 50.0 µM) it was 99.3% (active).
Take `C#Cc1cccc(N=Cc2cc(Cl)cc(Cl)c2O)c1`: the growth inhibition was 13% in assay [1] (setting [7]); 90% (active) in assay [1] (setting [8]); 94.6% (active) in assay [1] (at 50.0 µM); 8% in assay [2] (setting [7]); 90% (active) in assay [2] (setting [8]); 94.3% (active) in assay [2] (at 50.0 µM). For the same molecule, the growth inhibition in assay [3] (setting [7]) is 20%; in assay [3] (setting [8]), 97% (active); in assay [3] (at 50.0 µM), 97.8% (active); in assay [4] (setting [7]) it was -1%; in assay [4] (setting [8]) it was 91% (active); in assay [4] (at 50.0 µM) it was 62.4%. Moreover, the growth inhibition in assay [5] (setting [7]) was -1%; in assay [5] (setting [8]), 80% (active); in assay [5] (at 50.0 µM) it was 89.9% (active); in assay [6] (setting [7]) it was 20%; in assay [6] (setting [8]), 98% (active); in assay [6] (at 50.0 µM), 97.2% (active).
On to `CN1C(/C=C/c2ccc(O)c3ncccc23)CCC2CCCC(O)C21` (stereo not given), for which the growth inhibition in assay [1] (setting [7]) is 1%; in assay [1] (setting [8]), 94% (active); in assay [1] (at 50.0 µM), 95% (active); in assay [2] (setting [7]), 26%; in assay [2] (setting [8]) it was 95% (active); in assay [2] (at 50.0 µM) it was 89.6% (active). In addition, the growth inhibition in assay [3] (setting [7]) is 9%; in assay [3] (setting [8]), 94% (active); in assay [3] (at 50.0 µM), 92.2% (active); in assay [4] (setting [7]) it was -12%; in assay [4] (setting [8]) it was 91% (active); in assay [4] (at 50.0 µM), 85.2% (active). The growth inhibition in assay [5] (setting [7]) was 8%; in assay [5] (setting [8]) it was 96% (active); in assay [5] (at 50.0 µM), 92.8% (active); in assay [6] (setting [7]), 14%; in assay [6] (setting [8]), 96% (active); in assay [6] (at 50.0 µM), 95.4% (active).
In the case of `CS(=O)(=O)c1nnnn1-c1ccccc1`, the growth inhibition in assay [1] (setting [7]) was -21%; in assay [1] (setting [8]), 93% (active); in assay [1] (at 50.0 µM) it was 99.2% (active); in assay [2] (setting [7]) it was -24%; in assay [2] (setting [8]) it was 97% (active); in assay [2] (at 50.0 µM) it was 99.5% (active). The growth inhibition in assay [3] (setting [7]) was -18%; in assay [3] (setting [8]), 96% (active); in assay [3] (at 50.0 µM), 99% (active); in assay [4] (setting [7]) it was -49%; in assay [4] (setting [8]), 94% (active); in assay [4] (at 50.0 µM) it was 97.3% (active). Moreover, the growth inhibition in assay [5] (setting [7]) was -34%; in assay [5] (setting [8]), 95% (active); in assay [5] (at 50.0 µM) it was 99.4% (active); in assay [6] (setting [7]) it was -62%; in assay [6] (setting [8]), 96% (active); in assay [6] (at 50.0 µM) it was 99.5% (active).
Consider `CC1CCC2(NC1)OC1CC3[C@@H]4CC=C5C=CCC[C@]5(C)C4CC[C@]3(C)C1C2C` (stereo not given in full), for which the growth inhibition was -16% in assay [1] (setting [7]); 97% (active) in assay [1] (setting [8]); 90.8% (active) in assay [1] (at 50.0 µM); 4% in assay [2] (setting [7]); 99% (active) in assay [2] (setting [8]); 93.1% (active) in assay [2] (at 50.0 µM). In addition, the growth inhibition was -4% in assay [3] (setting [7]); 98% (active) in assay [3] (setting [8]); 91.6% (active) in assay [3] (at 50.0 µM); 6% in assay [4] (setting [7]); 97% (active) in assay [4] (setting [8]); 90.9% (active) in assay [4] (at 50.0 µM). Moreover, the growth inhibition in assay [5] (setting [7]) was -33%; in assay [5] (setting [8]) it was 98% (active); in assay [5] (at 50.0 µM), 90.8% (active); in assay [6] (setting [7]) it was -10%; in assay [6] (setting [8]), 97% (active); in assay [6] (at 50.0 µM) it was 89.1% (active).
Take `CC1CCN(c2cc(-c3cc4ccccc4o3)oc(=O)c2C#N)CC1`: the growth inhibition in assay [1] (setting [7]) is 7%; in assay [1] (setting [8]), 1%; in assay [1] (at 50.0 µM), 66.5%; in assay [2] (setting [7]), 2%; in assay [2] (setting [8]) it was 3%; in assay [2] (at 50.0 µM) it was 56.7%. For the same molecule, the growth inhibition is 3% in assay [3] (setting [7]); 0% in assay [3] (setting [8]); 68.5% in assay [3] (at 50.0 µM); 7% in assay [4] (setting [7]); -1% in assay [4] (setting [8]); 33.1% in assay [4] (at 50.0 µM). The growth inhibition was 2% in assay [5] (setting [7]); -1% in assay [5] (setting [8]); 39.9% in assay [5] (at 50.0 µM); -5% in assay [6] (setting [7]); 3% in assay [6] (setting [8]); 74.7% (active) in assay [6] (at 50.0 µM).
